From PubChem BioAssay AID2521 (Sanford-Burnham Center for Chemical Genomics, 2010)
In all, about 330,000 compounds went through this assay and about 1,100 (0.33%) were called active. Many of the other results were omitted from the sample, so actives are more common in it than they were. Unmarked numbers belong to inactive results.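 Rule for the calls: active = inhibition above about 40% at 20 µM (limit read from the data); inactive = the rest.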

Target: Apelin receptor (Homo sapiens) (UniProt P35414)
Sequence (P35414 whole entry, looked up): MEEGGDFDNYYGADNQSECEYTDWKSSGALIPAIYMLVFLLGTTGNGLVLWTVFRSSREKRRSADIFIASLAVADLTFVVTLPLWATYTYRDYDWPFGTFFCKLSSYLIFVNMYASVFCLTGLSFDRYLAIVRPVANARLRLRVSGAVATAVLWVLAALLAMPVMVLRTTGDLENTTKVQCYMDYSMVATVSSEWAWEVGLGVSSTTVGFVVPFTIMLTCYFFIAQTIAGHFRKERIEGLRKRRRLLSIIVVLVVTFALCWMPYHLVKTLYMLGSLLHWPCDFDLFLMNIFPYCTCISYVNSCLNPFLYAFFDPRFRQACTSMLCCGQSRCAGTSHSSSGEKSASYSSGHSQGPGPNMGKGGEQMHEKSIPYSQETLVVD
Assay: blockade of apelin-induced APJ beta-arrestin recruitment – CHO-K1 cells, beta-arrestin complementation, luminescence, primary screen (AID 2521);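 note: cells challenged with 10 nM apelin-13 agonist together with compound; plate controls were apelin-13 plus DMSO wells for no effect and DMSO wells lacking apelin-13 for full effect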
Settings: at 20 µM, stronger effect = higher value

With O=c1ccc2c(-c3ccccc3S(=O)(=O)O)c3ccc(O)c(O)c3oc-2c1O the inhibition was 49.3% (active).
With CC(C)OC(=O)CN1C(=O)C(=O)c2ccccc21 the inhibition was 103% (active).
For Cc1cccc2cc3c(N)c(C(=O)N4CCCc5ccccc54)sc3nc12, the inhibition was 95.8% (active).
For CC(CN1CCOCC1)OC(=O)c1ccc(C(C)(C)C)cc1 (configuration not stated), the inhibition was 77% (active).
For COc1cc(/C=N\NC(=O)CNC(=O)c2cccc([N+](=O)[O-])c2)ccc1O, the inhibition was 53.6% (active).
For COc1ccc(-c2csc(Cc3nc(O)cs3)n2)cc1, the inhibition was 66.3% (active).
For CC1CC2=C(CC1/C=N/NC(N)=S)C(C)(C)CCC2 (configuration not stated), the inhibition was 49.2% (active).
In the case of O=[N+]([O-])c1ccccc1S(=O)(=O)Nc1cccc2cccnc12, the inhibition is reported as 53.5% (active).
CC(=O)Nc1ccc(NC(=O)c2sc3nc4c(c(-c5ccc(C)cc5)c3c2N)CCC4)cc1 was tested, and the inhibition was 41.5% (active).
For O=C(CCc1nc2ccccc2c(=O)[nH]1)OCC(=O)c1cccc(Cl)c1, the inhibition was 46% (active).
In the case of CN=C1C=C/C(=N/N=c2\ccn(O)cc2C)C=C1C, the inhibition is reported as 46% (active).
CCOC(=O)c1cnc(Nc2nc3ccccc3o2)nc1CSC(=S)N1CCCCC1 was tested, and the inhibition was 44.1% (active).
With O=[N+]([O-])c1cc(Cl)cc(/C=N/NC(=S)Nc2cc(S(=O)(=O)N3CCOCC3)ccc2Cl)c1O the inhibition was 42.1% (active).
In the case of O=C(CSc1cccc2cccnc12)N/N=C/c1cccnc1, the inhibition is reported as 41.8% (active).
In the case of COc1cc(NS(=O)(=O)c2ccc3ccccc3c2)c2ncccc2c1, the inhibition is reported as 65.3% (active).

In order of falling inhibition:
1. CC(OC(=O)CN1C(=O)c2ccccc2C1=O)C(=O)c1ccccc1 (configuration not stated)  23%
2. Cc1c(C(=O)N2CCCc3ccccc32)sc2nc(-c3ccccc3)cn12  21%
3. CCC(=O)c1ccc(OC(=O)/C=C/c2cc(OC)c(OC)c(OC)c2)cc1  20.9%
4. CCOc1ccc(S(=O)(=O)Nc2ccc(S(=O)(=O)Nc3cc(OC)ccc3OC)cc2)cc1  15.7%
5. COc1ccc(O)c(/C=N/N=C/c2cccc([N+](=O)[O-])c2)c1  15.6%
6. O=C1C=C(c2ccccc2)CCC1  14.7%
7. Cc1csc(NC(=O)CSc2nnc(-c3cccnc3)o2)n1  14.2%
8. COc1cccc(NC(C)=[N+](C)CCNS(=O)(=O)c2ccc(Cl)cc2)c1  13.5%
9. C=C(C)C(=O)O[C@H]1C/C(C)=C\C(=O)/C=C(\C)[C@H](O)[C@@H]2OC(=O)C(=C)[C@@H]21  13.2%
10. CCNC(=S)N(CCN(CC)CC)Cc1cc2cc3c(cc2[nH]c1=O)OCO3  12.3%
11. Brc1cc(Br)c(Oc2cc(Br)c(Br)cc2Br)cc1Br  11.9%
12. Cc1ccc(OCCCC(=O)Nc2ccc(N3CCOCC3)cc2)cc1  11.8%
13. COC(=O)Cc1ccc(OC(=O)C2CCN(S(=O)(=O)c3ccc(OC)c(OC)c3)CC2)cc1  11.3%
14. CCOC(=O)N/N=C/c1cccnc1  11.3%
15. COCCn1c(SCC(=O)Nc2ccccc2F)nc2c(c1=O)SCC2  10.3%
16. O=S(=O)(NCCc1ccc(F)cc1)c1cccc2cccnc12  9.75%
17. CC(C)(C)c1ccc(NC(=O)COC(=O)CCc2nc3ccccc3c(=O)[nH]2)cc1  9.52%
18. Cc1cc(C(=O)CC#N)c(C)n1-c1c(C)n(C)n(-c2ccccc2)c1=O  9.25%
19. O=C(CN1C(=O)NC2(CCCC2)C1=O)Nc1ccc(F)c(F)c1F  8.35%
20. c1ccc(Cc2nn3c(Cn4cnc5ccccc54)nnc3s2)cc1  7.67%
21. CSc1cc(C)n(-c2ccccc2C)c(=S)c1C(C)=O  7.52%
22. CC(=O)N1c2ccc(S(=O)(=O)N3CCC(C(=O)NCc4ccc(F)cc4)CC3)cc2CC1C (configuration not stated)  7.14%
23. CS(=O)(=O)N1CCc2cc(C(=O)Nc3ccccc3)ccc21  6.74%
24. Cc1c(C(=O)N2CCCc3ccccc32)oc2ccccc12  6.71%
25. CC(C)C[C@@H](N)c1nnc(SCC(=O)c2ccc(Cl)cc2)o1  6.62%
26. CCOc1ccc(NS(=O)(=O)c2ccc(Cl)c(C(=O)N(C)Cc3cccnc3)c2)cc1  6.06%
27. COc1ccccc1OC(C)C(=O)Nc1ccc(S(=O)(=O)Nc2nccs2)cc1 (configuration not stated)  5.98%
28. O=C(COC(=O)CCc1nc2ccccc2c(=O)[nH]1)Nc1ccc(N2CCOCC2)cc1  5.92%
29. Cc1ccc(NC(=O)c2sc3nc(N)c(C#N)cc3c2N)cc1  5.56%
30. COc1ccc(-c2csc(NC(=O)COC(=O)Cc3ccc(Cl)cc3Cl)n2)cc1  4.6%
31. COc1ccc(C(=O)C[n+]2ccc(N)c(C)c2C)cc1  4.36%
32. COc1ccc(C(=O)NCC(=O)N/N=C/c2cccnc2)cc1  4.23%
33. O=C(NCCCc1ccccc1)C1CCC(=O)N(CCc2ccc(Cl)cc2)C1 (configuration not stated)  4.1%
34. O=C1Oc2ccccc2C(=O)/C1=C/c1ccccc1O  3.82%
35. CCNS(=O)(=O)c1ccc(NC(=O)c2cncc(Br)c2)cc1  3.77%
36. COc1ccc(S(=O)(=O)N2CCOCC2)c(C)c1C  3%
37. COC(=O)c1nc2n(n1)C(c1ccc([N+](=O)[O-])cc1)C(C(=O)Nc1ccc(Cl)cc1)=C(C)N2 (configuration not stated)  2.59%
38. O=C(Nc1cc(=O)[nH]c2ncnn12)c1ccccc1Cl  2.3%
39. N#CCCN(CCC#N)c1nnc(-c2ccccc2)s1  1.67%
40. COc1ccc(N2CC(NS(=O)(=O)c3ccc4ccccc4c3)CC2=O)cc1 (configuration not stated)  1.28%
41. CCc1nc2cccnc2n1-c1ccc(C(=O)O)cc1  1.09%
42. Cc1cccc(N(C(=O)c2ccc(CN3CCOCC3)o2)C(C(=O)NC2CCCCC2)c2ccc(F)cc2)c1 (configuration not stated)  0.911%
43. O=C(CC1SC(=Nc2ccccc2)N(Cc2ccccn2)C1=O)Nc1cccc(Cl)c1 (configuration not stated)  0.604%
44. Cc1cccc(NC(=O)c2sc3nc(N4CCOCC4)c4c(c3c2N)CCCC4)c1  0.268%
45. COc1ccccc1NC(=O)c1c(Br)cnn1C  -0.0339%
46. COc1ccc(-n2nc(C(=O)NCC(=O)N3CCC(C(N)=O)CC3)c3ccccc3c2=O)cc1OC  -0.314%
47. Clc1ccc(Cn2ncc3c(NCc4cccnc4)ncnc32)cc1  -0.393%
48. CCOC(=O)CN1C(=O)C(=O)c2cc(C)ccc21  -0.658%
49. COc1ccc(C(=O)NCC(=O)N/N=C/c2ccc([N+](=O)[O-])o2)cc1OC  -1.61%
50. O=[N+]([O-])C(=c1ccc2c(c1)N1C3=C(CCCC3)CC3CCCCC31N=2)[N+](=O)[O-] (configuration not stated)  -3.42%
51. CN(CC(=O)NCc1cccnc1)S(=O)(=O)c1cc(Cl)ccc1Cl  -3.77%
52. O=C(NCCS(=O)(=O)NCc1ccc(Cl)cc1)c1ccccc1  -4.12%
53. CC(CN1CCOCC1)OC(=O)c1ccc(Cl)cc1Cl (configuration not stated)  -5.38%
54. CC(C)(C)C(=O)OCc1nc(-c2ccc(O)c(O)c2)cs1  -5.74%
55. CCc1ccc(CNC(=O)C2CCCN(c3nc4ccccc4o3)C2)cc1 (configuration not stated)  -5.94%
56. CC(=O)c1ccc(S(=O)(=O)N(C)CCCC(=O)N(C)Cc2ccccc2F)cc1  -6.03%
57. CCO[C@H]1OC(C(=O)O)=C[C@@H](C2CCCCC2)[C@@H]1CCCO  -6.59%
58. COc1ccc(NC(C)=O)cc1NC(=O)CN1CCN(C2c3ccccc3-c3ccccc32)CC1  -6.9%
59. Cn1cc[n+](C)c1COc1ccc(C=O)cc1  -7.79%
60. CCCn1nc2cc(C(=O)NCc3ccccc3)ccc2c1OCC  -8.45%
61. Cc1ccc(C(=O)COC(=O)c2cccc(N3C(=O)c4c(C)nc5ccccc5c4C3=O)c2)cc1C  -8.71%
62. O=C(O)CC1S/C(=N\N=C/c2ccccc2O)N(c2ccc(O)cc2)C1=O (configuration not stated)  -8.74%
63. NS(=O)(=O)c1ccc(CCNS(=O)(=O)c2cccc3cccnc23)cc1  -8.92%
64. O=C(C1CC(=O)N(c2ccc(Br)cc2)C1)N1CCCC1 (configuration not stated)  -9.51%
65. Cc1ccc(S(=O)(=O)N2CCN(CC(=O)N/N=C/c3cc([N+](=O)[O-])ccc3Cl)CC2)cc1  -9.95%
66. CCOC(=O)c1cnc2nc(SCc3ccccc3Cl)[nH]n2c1=O  -11.5%
67. O=C(c1ccccc1Cl)N(Cc1ccccc1F)N1C(=O)CCCC1=O  -12.8%
68. CCOC(=O)CCNC(=O)N1CCCC(C(=O)c2ccccc2SC)C1 (configuration not stated)  -13.5%
69. COc1ccc(N2CCN(C(=O)CCSCc3ccccc3F)CC2)cc1  -13.7%
70. Cc1ccc(C(=O)OC(C)CN2CCOCC2)cc1 (configuration not stated)  -14.4%
71. COc1cccc(CC2(CO)CCN(Cc3cnc(-c4cccc(C)c4)nc3)CC2)c1  -17.4%
72. COc1cc2c(cc1OC)C(C)N(S(=O)(=O)c1cnc(Cl)c(Cl)c1)CC2 (configuration not stated)  -23.5%
73. O=S(=O)(c1ccc(NC(=S)NN=C(C2CC2)C2CC2)cc1)N1CCOCC1  -24.4%
74. O=[N+]([O-])c1cc(S(=O)(=O)CCCN2CCOCC2)ccc1F  -24.6%
75. COc1ccc(CCNC(=S)NC(=O)/C=C/c2ccc(C)cc2)cc1OC  -38%
76. COc1cccc(CNC(=O)C(=O)NCCC2CCCCN2S(=O)(=O)c2ccc(C)cc2)c1 (configuration not stated)  -56.9%
77. O=C(c1ccc(Cl)s1)N(Cc1nnc(-c2ccccc2Cl)o1)C1CC1  -57.5%
